For 40 compounds, Potency results are on record in PubChem BioAssay (Tox21).

Activity calls are given as the source filed them. Entries that show only a call come without a potency. The call rests on the fitted dose curve; in most records, active means well fitted curve in the direction sought with a large enough effect in the repeat runs; inconclusive means weak or mixed curves; inactive means flat fitted curve, though single readings scatter.

The assay in a line: qHTS assay to test for compound auto fluorescence at 535 nm (green) in HEK293 cells (AID 720680). The conditions noted are these: green autofluorescence 485/535 nm; series mostly up to 46 µM. The text has this: U.S. Tox21 Program National Center for Advancing Translational Sciences [NCATS] NIH Chemical Genomics Center [NCGC] U.S. Environmental Protection Agency [EPA] National Institutes of Environmental Health Sciences [NIEHS] National Toxicology Program [NTP] U.S. Food and Drug Administration [FDA] Tox21 Assay Overview: Compound auto fluorescence often interferes with screening of the compound library against various biological targets and signaling pathways. Some of these compounds may have fluorophoric properties. Such properties may interfere with the assay outputs resulting in false positives and/or negatives. To decrease such complications and ensure the compound activities are relevant in terms of biological response, the Tox21 10K compound library was screened for auto fluorescence. From the fluorophores used as reporter signals in our screening assays, the auto fluorescence equivalencies of compounds against three fluorophores have been evaluated: Triamterene, Fluorescein and Rose Bengal sodium for blue, green and red fluorescence, respectively. The fluorescence intensities were measured using Excitation/Emission wavelengths at 405/460nm, 485/535nm and 540/590nm for blue, green and red labels, respectively. This assay includes the green fluorescence data.
Tox21 Assay Protocol Summary: 2,000 HEK293 cells in 5 uL of culture medium containing 10% dialyzed FBS per well were dispensed into black wall/clear bottom 1536-well plates using a Multidrop Combi Dispenser (Thermo Scientific). The assay plates were incubated for 4-5 hr at 37C to allow cell attachment to the well bottom, followed by the transfer of 23 nL compound or DMSO vehicle by a pintool work station (Kalypsys, San Diego, CA). After the assay plates were incubated overnight at 37C and 5% CO2, fluorescence intensities in the assay plates were measured by an Envision (PerkinElmer, Shelton, CT) plate reader using three labels for measuring blue, green and red fluorescence at […] 460, 535 and 590nm respectively.
In general terms: qHTS replaces the single test concentration by a dilution series.
Consider `CC(=O)[C@H]1CC[C@H]2[C@@H]3CC[C@@H]4C[C@H](O)CC[C@]4(C)[C@H]3CC[C@]12C`, for which the Potency entry is “inactive”.

Regarding `C=C[C@H]1CN2CC[C@H]1C[C@H]2[C@H](OC(=O)OCC)c1ccnc2ccc(OC)cc12`, the Potency entry was “inactive”.

Turning to `CCOC(=O)C1(c2ccccc2)CCCN(C)CC1` (stereo not given), the Potency result is “inactive”.

`C[C@@H](Cc1ccccc1)NCCC(c1ccccc1)c1ccccc1`: the Potency entry is “inactive”.

With `CNc1ccc(C(=O)CC(O)CCC(C)C2OC(=O)CC(O)CC(=O)CC(O)CC(O)CC(O)CC(O)CC3(O)CC(O)C(C(=O)OC)C(CC(O[C@@H]4O[C@H](C)[C@@H](O)[C@H](N)[C@@H]4O)/C=C/C=C/C=C/C=C/C=C/C=C/C=C/C2C)O3)cc1` (stereo not given in full), the Potency result is “inactive”.

As to `O=C(O)/C=C/C(=O)O`, the Potency entry is “inactive”.

On to `OC[C@@H](O)[C@H]1O[C@@H]2O[C@@H](C(Cl)(Cl)Cl)O[C@@H]2[C@H]1O`, for which the Potency result is “inactive”.

Regarding `[H+].[H+].[Hg+2].[O-]B([O-])[O-].[c-]1ccccc1`, the Potency result is “inactive”.

In the case of `CC(=O)OCC(=O)[C@H]1CC[C@H]2[C@@H]3CC[C@H]4C[C@H](O)CC[C@]4(C)[C@H]3C(=O)C[C@]12C`, the Potency result is “inactive”.

For the compound `c1ccc2c(c1)Sc1ccccc1N2C[C@@H]1CN2CCC1CC2`, the Potency entry is “inactive”.

With `CCC1(c2cnc[nH]2)Cc2ccccc2C1`, the Potency entry is “inactive”.

As to `CCCCNC(C)(C)[P+](=O)O`, the Potency result is “inactive”.

Regarding `CCN1C[C@]2(COC)[C@H](O)C[C@H](OC)[C@@]34[C@@H]5C[C@@]6(O)[C@H](OC(=O)c7ccccc7)[C@@H]5[C@@](OC(C)=O)([C@@H]([C@H](OC)[C@H]23)[C@@H]14)[C@@H](O)[C@@H]6OC`, the Potency result was “inactive”.

With `O=C1CCO1`, the Potency result was “inactive”.

With `CN1[C@@H]2CC[C@H]1CC(OC1c3ccccc3CCc3ccccc31)C2` (stereo not given in full), the Potency result is “inactive”.

Turning to `Nc1ccc([N+](=O)[O-])cc1`, the Potency result was “inactive”.

For the compound `CCCCCCC(=O)O[C@H]1CC[C@H]2[C@@H]3CC[C@H]4CC(=O)C=C(C)[C@]4(C)[C@H]3CC[C@]12C`, the Potency entry was “inactive”.

In the case of `Cc1cccc(C(C)c2cnc[nH]2)c1C` (stereo not given), the Potency result is “inactive”.

In the case of `C[N+]1(C)CCCCC1COC(=O)C(O)(c1ccccc1)c1ccccc1` (stereo not given), the Potency result was “inactive”.

Take `CN1CCCC(=C(c2cccs2)c2cccs2)C1`: the Potency result is “inactive”.

Turning to `C=C[C@H]1CN2CC[C@H]1C[C@@H]2[C@@H](O)c1ccnc2ccccc12`, the Potency result was “inactive”.

Regarding `Clc1ccc(C(Cn2ccnc2)OCc2csc3c(Cl)cccc23)c(Cl)c1` (stereo not given), the Potency entry was “inactive”.

As to `CC(C)C[C@H](CN)CC(=O)O`, the Potency result is “inactive”.

As for `CN=C1CN(O)C(c2ccccc2)=c2cc(Cl)ccc2=N1`, the Potency entry was “inactive”.

In the case of `Cc1ccccc1-n1c(CF)nc2ccc(N)cc2c1=O`, the Potency entry was “inactive”.

As to `CCCCCCCCCC(=O)O[C@H]1CC[C@H]2[C@@H]3CCC4=CC(=O)CC[C@]4(C)[C@H]3CC[C@]12C`, the Potency entry was “inactive”.

With `Cc1ccccc1-n1c(C)nc2ccccc2c1=O`, the Potency result is “inactive”.

`Cc1nnc2n1-c1ccc(Cl)cc1C(c1ccccc1Cl)=NC2`: the Potency result is “inactive”.

As to `CCC1(c2ccccc2)C(=O)NC(=O)N(C)C1=O` (stereo not given), the Potency result was “inactive”.

Consider `CNC1(c2ccccc2Cl)CCCCC1=O` (stereo not given), for which the Potency entry is “inactive”.

Take `Clc1ccccc1-c1ccccc1Cl`: the Potency entry is “inactive”.

Consider `F/C(COc1ccc2c(c1)[nH]c1ccccc12)=C1/CN2CCC1CC2`, for which the Potency result is “inactive”.

On to `C[N+]1(C)[C@@H]2CC[C@H]1CC(OC(=O)c1c[nH]c3ccccc13)C2` (stereo not given in full), for which the Potency result was “inactive”.

As for `CCC/C=C/C=C/C(=O)O[C@H]1/C(=C/C(=O)OC)C[C@H]2C[C@H]([C@@H](C)O)OC(=O)C[C@H](O)C[C@@H]3C[C@H](OC(C)=O)C(C)(C)[C@](O)(C[C@@H]4C/C(=C/C(=O)OC)C[C@H](/C=C/C(C)(C)[C@]1(O)O2)O4)O3`, the Potency entry is “inactive”.

Consider `O=P(O)(O)C(Cl)(Cl)P(=O)(O)O`, for which the Potency entry is “inactive”.

On to `C[C@]12C=CC(=O)C=C1CC[C@@H]1[C@@H]2CC[C@]2(C)OC(=O)CC[C@@H]12`, for which the Potency entry is “inactive”.

With `CCc1cc(OC)c(C[C@@H](C)N)cc1OC`, the Potency entry was “inactive”.

Regarding `O=C1C(I)=CC(=C(c2cc(I)c(O)c(I)c2)c2ccccc2C(=O)O)C=C1I`, the Potency entry is “inactive”.

On to `Oc1cccc[c]1[Hg][Cl]`, for which the Potency result was “inactive”.

With `O=C1CCCCC1CN1CCCCC1` (stereo not given), the Potency entry was “inactive”.
